Test results from PubChem BioAssay (NCI).
This is part of a sample that, as a whole, favours compounds with a hit. Of some 83,000 tested, about 20% had one in any assay.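 In brief: 96-well plates, 48 h treatment, single concentration, percent growth endpoint.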 Activity calls are given as the source filed them. How the source made its calls: active means growth percent below 10; inactive means the rest.

Experiments:
Experiment in all cases: NCI-60 one-dose screen, 48 h (100 = growth as untreated, 0 = no growth, -100 = all killed)
Settings in all cases: 10 µM unless noted
BT-549 breast = tested on: BT-549 breast
MDA-MB-435 melanoma = tested on: MDA-MB-435 melanoma
MCF7 breast = tested on: MCF7 breast
HCT-116 colon = tested on: HCT-116 colon
HCC-2998 colon = tested on: HCC-2998 colon
KM12 colon = tested on: KM12 colon
SW-620 colon = tested on: SW-620 colon

Measured: growth

C=CCn1c(SCC(=O)Nc2cccc(C(=O)/C=C/c3ccc(Cl)cc3)c2)nc2ccccc2c1=O
inactive: BT-549 breast 94.6% | MDA-MB-435 melanoma 92.3% | MCF7 breast 28.3% | HCT-116 colon 15.4% | HCC-2998 colon 94.8% | KM12 colon 88%

CCNCc1c(-c2cccc(OC(F)(F)F)c2)[nH]c2ccc(N3CCCC3)cc2c1=O
inactive: BT-549 breast 50.6% | SW-620 colon 16.8% | MCF7 breast 11.4% | HCT-116 colon 11.2% | KM12 colon 14.8%
active: HCC-2998 colon -27.7%

CC(=O)c1sc(Nc2cccc(Nc3nc(C)c(C)s3)c2)nc1C
inactive: BT-549 breast 46.2% | MDA-MB-435 melanoma 59.1% | SW-620 colon 62.5% | MCF7 breast 61.7% | HCT-116 colon 44.2% | HCC-2998 colon 80.1% | KM12 colon 60.2%

CC1(C)CC[C@]2(C(=O)O)CC[C@]3(C)C(=CCC4[C@@]5(C)C[C@@H](O)[C@@H]6OC(c7cccc([N+](=O)[O-])c7)OC[C@@]6(C)C5CC[C@]43C)C2C1 (stereo partly drawn)
inactive: BT-549 breast 77.3% | MDA-MB-435 melanoma 85.5% | SW-620 colon 73.7% | MCF7 breast 74.4% | HCT-116 colon 49.5% | HCC-2998 colon 42% | KM12 colon 46.1%

CCN(CC)CCCC(C)NCC(=O)NC(c1ccc2c(c1)OCO2)c1cc(Cl)c2cccnc2c1O (stereo not drawn)
inactive: BT-549 breast 79% | SW-620 colon 24.2%
active: MDA-MB-435 melanoma 8.56% | MCF7 breast 7.35% | HCT-116 colon 7.29% | HCC-2998 colon -11.4% | KM12 colon 9.46%

CNC(=O)c1cc(Oc2ccc3nc(NC(=O)c4cc(C)cc(C)c4)sc3c2)ccn1
inactive: BT-549 breast 11.6% | MDA-MB-435 melanoma 40.6% | SW-620 colon 92.7% | MCF7 breast 82% | HCT-116 colon 32.9% | HCC-2998 colon 103% | KM12 colon 91.3%

C#C[C@]1(O)CC[C@H]2[C@@H]3CC=C4c5sc(Nc6cccc(Cl)n6)nc5CC[C@]4(C)[C@H]3CC[C@@]21C
active: MDA-MB-435 melanoma -65.8% | SW-620 colon -61% | MCF7 breast -70.4% | KM12 colon -10.8%
inactive: BT-549 breast 24.1% | HCT-116 colon 10.1% | HCC-2998 colon 24.2%

O=S(=O)(NC1CC2CCC1C2)c1ccc2c(c1)C(=NO)c1cc(S(=O)(=O)NC3CC4CCC3C4)ccc1-2 (stereo not drawn)
active: SW-620 colon -63.4%
inactive: BT-549 breast 31.7% | MDA-MB-435 melanoma 27.1% | MCF7 breast 25.3% | HCT-116 colon 20.3% | HCC-2998 colon 38.9% | KM12 colon 45.9%

CCOC(=O)C1=C(C)N=C2Sc3ccccc3N2C1c1ccccc1 (stereo not drawn)
inactive: BT-549 breast 92.2% | MDA-MB-435 melanoma 102% | SW-620 colon 92.2% | MCF7 breast 106% | HCT-116 colon 65% | HCC-2998 colon 97.1% | KM12 colon 93.9%

CC1(C)CC[C@]2(C(=O)N3CCCNCC3)CC[C@]3(C)C(=CC[C@@H]4[C@@]5(C)CCC(=O)C(C)(C)[C@@H]5CC[C@]43C)[C@H]2C1
inactive: BT-549 breast 112% | MDA-MB-435 melanoma 112% | SW-620 colon 101% | MCF7 breast 93.6% | HCT-116 colon 103% | HCC-2998 colon 102% | KM12 colon 105%

O=C(CN1C(=O)CSC1=O)Nc1ccc(C(=O)/C=C/c2cc3ccccc3nc2Cl)cc1
active: HCT-116 colon -45.5%
inactive: BT-549 breast 66.1% | MDA-MB-435 melanoma 25.6% | SW-620 colon 95.6% | MCF7 breast 12.5% | HCC-2998 colon 82.1% | KM12 colon 62.2%

COc1ccc(Oc2ccc(C3CC(c4cc(OC)c(OC)c(OC)c4)=NN3C(C)=O)cc2)cc1 (stereo not drawn)
inactive: BT-549 breast 45.5% | SW-620 colon 46.9% | MCF7 breast 10.1% | HCT-116 colon 19.5% | HCC-2998 colon 42.2% | KM12 colon 27.5%

CC1(COc2ccc3ncc(C#Cc4cncc(C(=O)Nc5cc(C(C)(C)C)on5)c4)n3n2)COC1
inactive: BT-549 breast 81.3% | MDA-MB-435 melanoma 50% | SW-620 colon 38.2% | MCF7 breast 40.5% | HCT-116 colon 17.9% | HCC-2998 colon 49.7% | KM12 colon 15%

CCCCCc1ccc(S(=O)(=O)N(C(C)=O)c2cccc(-c3csc(N(CCN4CCN(C)CC4)C(C)=O)n3)c2)cc1
active: MDA-MB-435 melanoma -73% | SW-620 colon -26.5% | MCF7 breast -66.2% | HCT-116 colon -66.2% | HCC-2998 colon -81.2%
inactive: BT-549 breast 91.3% | KM12 colon 27.4%

COC(=O)Nc1ccc(-c2nc(-c3cccc(O)c3)c(-c3ccnc(Br)c3)[nH]2)cc1
inactive: BT-549 breast 66.1% | SW-620 colon 70.3% | MCF7 breast 14.6% | HCT-116 colon 49.7% | HCC-2998 colon 84.7% | KM12 colon 50.7%

C[C@@H]1C[C@H]2C(=O)OCC(NC(=O)[C@H](Cc3cc(F)cc(F)c3)NC(=O)Nc3ccc(Cl)cc3F)C(=O)N3CCC[C@H]3C(=O)N3CCCC[C@H]3C(=O)N[C@@H](C)C(=O)N2C1 (stereo partly drawn)
active: HCT-116 colon -6.65%
inactive: BT-549 breast 21.4% | MDA-MB-435 melanoma 19.9% | SW-620 colon 37.7% | MCF7 breast 12.6% | HCC-2998 colon 15.8% | KM12 colon 36.1%

CS(=O)(=O)c1ccc(-c2nn(-c3ccccc3)cc2/C=N/NC(=O)c2ccncc2)cc1
inactive: BT-549 breast 97.1% | MDA-MB-435 melanoma 85.4% | SW-620 colon 102% | MCF7 breast 93.8% | HCT-116 colon 107% | HCC-2998 colon 102% | KM12 colon 90.7%

CC1CCN(S(=O)(=O)c2ncsc2-c2ccccc2)CC1
inactive: BT-549 breast 73.5% | MDA-MB-435 melanoma 95.5% | SW-620 colon 100% | MCF7 breast 72.3% | HCT-116 colon 87.5% | HCC-2998 colon 97.4%

N#Cc1c(NC(=O)c2ccccc2C(F)(F)F)sc2c1CCC(=O)C2
active: MDA-MB-435 melanoma 0.916% | SW-620 colon 3.92% | MCF7 breast 3.89% | HCT-116 colon 8.03% | KM12 colon 5.98%
inactive: BT-549 breast 11.7% | HCC-2998 colon 27.6%
